Measurements: PubChem BioAssay (NCI)
The panel holds about 79,000 compounds, 15% with a hit somewhere; the sample as a whole holds those more often. Unmarked numbers belong to inactive results. Active and inactive are the calls of the source. No stated cut-off is given here; in the data, active means growth inhibition above about 70%; inactive means the rest.

Assay: NCI Yeast Anticancer Drug Screen. Data for the rad50 strain (AID 155);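 further: 0% = growth of vehicle-only cultures of the same strain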
Conditions: S. cerevisiae rad50 strain growth inhibition, hits give high values
Experimental: Growth inhibition of yeast strains with defined genetic alterations is measured as a screen for potential anti-cancer activity. Selected strains with alterations in DNA damage repair or cell cycle control were exposed to compounds and growth inhibition was measured relative to vehicle treated controls. The strain used in this assay is rad50

[1] = at 5.0 µM (retest, dose inferred, filed as 0.5)
[2] = at 50.0 µM (retest, dose inferred, filed as 5.0)

SMILES | growth inhibition [1] | growth inhibition [2] | growth inhibition (at 50.0 µM)
Cc1cc(Br)c(P(=O)(O)O)cc1[N+](=O)[O-] | -3% | -10% | 74.1% (active)
C/C(=N/NC(=O)Nc1ccc(N=Nc2ccccc2)cc1)c1cccnc1 | -10% | -6% | 12.7%
COc1cc(OC)c(/C=C\c2ccnc3ccccc23)c(OC)c1 | 35% | 91% (active) | 81.6% (active)
CCOc1ccc(C(OC)OC)cc1[N+](=O)[O-] | 3% | -7% | -12.1%
CCCCNC(=S)NC1OC(CO)C(O)C(O)C1O (configuration not stated) | 2% | 7% | 99.3% (active)
CCOC(=O)/C(=C/c1ccccc1Br)P(=O)(OCC)OCC | 7% | 39% | 71.2% (active)
O=S(=O)(/C=C/c1cccnc1)/C=C/c1cccnc1 | 0% | 2% | -14.1%
CC(C)(C)c1ccc2c(c1)CNCCNCc1cc(C(C)(C)C)ccc1OCC1(CO2)COc2ccc(C(C)(C)C)cc2CNCCNCc2cc(C(C)(C)C)ccc2OC1 | 99% (active) | 92% (active) | 89% (active)
O=C(NCCc1c(-c2ccccc2)[nH]c2ccccc12)C(F)(F)C(F)(F)F | 21% | 21% | 86.5% (active)
COc1ccc(C2C(C#N)(C#N)C2(C#N)C#N)cc1 | 16% | 98% (active) | 63.5%
CS(=O)(=O)C(=Cc1ccccc1Cl)S(C)(=O)=O | 30% | 57% | -12.7%
COC1=C2C[C@@H](C)C[C@@H](OC)[C@@H](O)[C@H](C)/C=C(\C)[C@@H](OC(N)=O)[C@H](OC)/C=C\C=C(/C)C(=O)NC(=CC1=O)C2=O | 61% | 88% (active) | 85.8% (active)
CCCCCCCCCCCCNCC(=O)O | -2% | 80% (active) | 92.9% (active)
Cc1cc(O)n(Cc2ccccc2)c(=O)c1 | -151% | 34% | 48.5%
